# This is a sample that favours compounds with a hit; in the whole collection about 0.51% have one here.
# FMDV FLuc: antivirals against foot and mouth disease virus; AID 1745856; Potency, µM (series often up to 57.5 µM), for the others: top-dose activity change, negative = inhibition, hits mostly inhibitors; 0.23% of 120,000 active; FMDV antiviral cell assay, firefly luciferase signal; note: nearly all actives have a fitted effect of over 60% in size
# FMDV RLuc: shows antiviral activity in FMDV Renilla assay; Potency, µM (titrated, usually from 57.5 µM), without a hit: at the top dose activity change, negative = inhibition, usual class: inhibitors; 0.32% of 120,000 active; FMDV replicon cells, Renilla luciferase signal; note: nearly all actives have a fitted effect of over 55% in size
# * = called active by the depositor; ? = inconclusive; [ ] = another dose, or the depositor's remark. Calls come from the whole dose curve. % is set by controls: 0 for no effect and ±100 for the full control effect; potency is the fitted concentration of half-maximal effect.
SMILES,FMDV FLuc,FMDV RLuc
CCc1ccc(-c2nnn(CC(=O)N3CCCC3c3ccc4c(c3)OCCO4)n2)cc1 (stereo not drawn),-12%,-16%
O=C(Nc1nc(-c2ccc(Cl)cc2)cs1)C1CCN(C(=O)c2ccoc2)CC1,?,10µM*
CC(C)=CCNc1ncnc2c1ncn2[C@@H]1O[C@H](CO)[C@@H](O)[C@H]1O,6%[11.5 µM],9%
CCC(Oc1ccc(F)cc1)C(=O)Nc1cc(-c2ccc(C)cc2)no1 (stereo not drawn),-2%,-4%
O=C(CCc1ncc(-c2c(F)cccc2F)o1)N1CCN(c2ccccc2F)CC1,17%,10%
CC(C)Sc1nc2c(c(=O)n(C)c(=O)n2C)n1Cc1ccccc1Cl,3%,-8%
O=C(Nc1nc(-c2ccc(Br)s2)cs1)C1CC1,0%,11%
Cc1cccc(N2CCN(S(=O)(=O)c3csc(C(N)=O)c3)CC2)c1C,13µM*,8.9µM*
Cc1ccc(CNc2c(C)c(C)nc3nncn23)cc1,2.2µM*,2µM*
CCCOc1ccc(C(=O)C(CCC(CNC(C)(C)C)C(=O)c2ccc(OCCC)cc2)CNC(C)(C)C)cc1 (stereo not drawn),?,28µM*
Oc1ccc(N=Cc2ccccc2OCc2ccccc2)cc1,46%,10%
Cc1oc(-c2cccs2)nc1CC(=O)N1CCC(NC(=O)c2ccccc2)CC1,-5%,-3%
Cc1ccc(OCn2ccc(C(=O)NCc3c(C)nn(C)c3C)n2)c(C)c1,13µM*,10µM*
CCOC(=O)C1CCCN(C(=O)c2cc3c(Cl)nc4ccccc4c3s2)C1 (stereo not drawn),6.3µM*,-17%
CCCN(C)Cc1ccc2c(c1)OCO2,-4%,-1%
COCCn1c(NCCO)nc2c1c(=O)[nH]c(=O)n2C,-6%,-6%
Cc1ccc(CN(Cc2cc(=O)n3[nH]c(-c4cccc(C)c4)cc3n2)CC(C)C)cc1,?,25µM*
CC(Nc1ccc([N+](=O)[O-])c2cnccc12)c1ccc(F)cc1 (stereo not drawn),?,25µM*
C(#CCN1CCN(CC#CCOCc2ccccc2)CC1)COCc1ccccc1,-7%,-3%
Cc1nc2cc(NS(=O)(=O)c3cc(Cl)ccc3Cl)ccc2o1,4%,294%
Cc1ccc(Nc2nc(CN3CCN(S(=O)(=O)c4cc(C)ccc4C)CC3)cs2)cc1,?,8.9µM*
CN(CC(=O)N(C)C1CCCc2ccccc21)c1ncnc2nc[nH]c12 (stereo not drawn),-11%,-16%
Cc1ccc(C(=O)OCC(=O)Nc2ccccc2N2CCCC2=O)c(O)c1,3%,-5%
O[C@@H](COc1cccc2ncccc12)CN1CCN(C2c3ccccc3[C@@H]3[C@H](c4ccccc42)C3(F)F)CC1 (stereo partly drawn),-13%[11.5 µM],25µM*
COc1ccccc1OC(=O)c1ccccc1C,11%,5%
SMILES,FMDV FLuc,FMDV RLuc
O=C(Cc1cccc(F)c1)NCc1ccnc(OCc2ccccc2)c1,39%,6%
Cc1nc2cc(-c3ccccc3)nn2c(C)c1CCC(=O)Nc1ccc(F)cc1,3.2µM*,-3%
C/C(=N\O)c1ccc(C(C)C)cc1,0%,6%
N#CC1=C(SCc2ccc(Cl)cc2)NC(=O)C(C#N)C12CCCC2 (stereo not drawn),?,10µM*
CNC(=S)NNC(=O)c1ccccc1,17%,-3%
Cc1cc(Nc2ccccc2)nc(Nc2ccc(NC(=O)c3ccc(Cl)cc3)cc2)n1,14µM*,13µM*
O=c1oc2ccccc2c(NC2CCCCC2)c1NS(=O)(=O)c1ccc(Cl)s1,-3%,81%
O=C(Nc1ccncc1)C1CCN(c2nc3ccccc3o2)CC1,?,16µM*
COc1ccc(CCNC(=O)C(C)n2nc(C)c3c(C)n(-c4ccccc4)nc3c2=O)cc1OC (stereo not drawn),23%,9%
O=C1CC(c2ccccc2O)Cc2nc(N3CCN(c4ccccc4F)CC3)ncc21 (stereo not drawn),?,11µM*
CCCc1nnc(NC(=O)c2cc(=O)c3cc(Cl)c(C)cc3o2)s1,0%,-9%
CNC(=O)c1ccc2c(c1)NC(=O)CCS2,9%,-1%[1.06 µM]
Cc1nc(-c2cccc(N3CC(C(=O)NC4CCCCCC4)CC3=O)c2)no1 (stereo not drawn),15%,15%
COc1cc(CNC(=O)c2ccc3nc(Cc4ccccc4)oc3c2)cc(OC)c1OC,14µM*,?
COc1ccc(C(=O)Nc2ccc3nc(SCC(=O)N(C)c4ccccc4)sc3c2)cc1,?,28µM*
O=C(CCc1ncc(-c2c(F)cccc2F)o1)N1CCN(c2ccc([N+](=O)[O-])cc2)CC1,-1%,-10%
O=C(Cc1noc(C(=O)NCc2cccc(F)c2)n1)Nc1cccc2ncccc12,-10%,-15%
CC(=O)OC1CCC2(/C=N/O)[C@H]3CCC4(C)C(C5=CC(=O)OC5)CCC4(O)[C@@H]3CCC2(O)C1 (stereo partly drawn),0.79µM*,1µM*
CC(C)n1ncc2cc(NC(=O)c3cc(S(=O)(=O)N4CCCCC4)ccc3N3CCCC3)cnc21,-15%,1%
CCc1c(C)nc2nncn2c1NCc1ccc(Cl)cc1,-40%,?
CN(C)CCNC(=O)CCCNc1nc(Cl)nc2nc[nH]c12,12%,0%
Cc1onc(-c2ccccc2Cl)c1C(=O)Oc1ccccc1F,-19%,37%
CN(C)CCN(Cc1ccc(F)cc1)C(=O)c1ccc(S(C)(=O)=O)cc1,63%,-9%
CCc1nc2ccccc2c(C(=O)OCC(=O)NC(N)=O)c1C,19%,8%
